Shown are actives, neighbours in structure and some others; about 3.1% of the full set was active somewhere.
OvCa metastasis: inhibitors of ovarian cancer cell adhesion and invasion in omental model | SKOV3ip1-GFP adhesion/invasion on 3D omental model, fluorescence | Potency, µM (top dose mostly 45.8 µM), actives largely listed as inhibitors | 46,000 compounds, 0.1% hits; also: nearly all actives have a fitted effect of over 65% in size
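Primary human omental fibroblast/mesothelial 3D culture pre-formed 48 h. SKOV3ip1-GFP cells added with compounds (0.36-46 umol/L), incubated 2 h RT/16 h 37 C, fixed; GFP cells quantified at 488/509 nm.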
PMP22 txn prim: PMP22 gene transcription modulation. S16 Pmp22-F2sN Schwann cells, FLuc/NLuc coincidence luminescence, 24 h. 43,000 compounds, 2% hits. Potency, µM (top dose mostly 57.5 µM), most hits filed as inhibitors; active = clear falling dose curves in both reporters; inconclusive = both reporters move, but less clearly or upward; inactive = either reporter flat; the % is the NLuc reporter signal
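Reporter cells (S16 Pmp22-F2sN, 500–1,000 per well) exposed to compounds for 24 h, 37C, 5% CO2; lysis with FLuc read after 10 min, then Stop&Glo and NLuc read after 10 min.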
p53null 32C kill: selectivity test: cytotoxicity in p53 null cells, permissive temperature | Potency, µM (top dose mostly 46.1 µM), most hits filed as cytotoxic | AID 903 | 55,000 compounds, 0.62% hits | H1299-neo p53 null cells, ATP luminescence, 24 h, 32C; also: nearly all actives have a fitted effect of over 55% in size
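We seeded p53-null H1299-neo cells, incubated them overnight at 37C, and added compounds across a range up to 46 uM. After 24 hours at 32C, ATP reagent was applied for 20 min at room temperature and luminescence recorded.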
S16 F2sN tox: S16 Schwann cell cytotoxicity. S16 Pmp22-F2sN Schwann cells (luciferase reporters placed in the Pmp22 gene) viability, CellTiter-Glo, 24 h. 43,000 compounds, 0.48% hits. AID 1508642. Potency, µM (top dose mostly 57.5 µM), hits mostly cytotoxic; also: nearly all actives have a fitted effect of over 65% in size
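Luminescence from CellTiter-Glo, read by CCD camera after a 15 min room-temperature incubation, served as the viability signal. Reporter Schwann cells (S16 Pmp22-F2sN) had been treated with pin-transferred compounds for 24 h at 37C.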
pS6 MEF inh: mTORC1 pathway inhibition measured by phospho-rpS6. 44,000 compounds, 0.78% hits. AID 493208. Tsc2-/- p53-/- MEF, phospho-rpS6 immunofluorescence/PI, 24 h. Potency, µM (series often up to 38.3 µM), most hits filed as inhibitors; also: nearly all actives have a fitted effect of over 50% in size
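Tsc2-/-, p53-/- MEFs (empty-vector stable line) in DMEM + 10% FBS were treated with compounds 24 h at 37 degree Celsius, fixed, and immunostained for phospho-rpS6 (Alexa-488) with propidium iodide counterstain. Laser-scanning cytometry gave % positive cells, normalized against 7.5 nM rapamycin and DMSO.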
p53null 39C tox: selectivity test: cytotoxicity in p53 null cells, nonpermissive temperature; H1299 p53-null (neo) cells, 39C, ATPlite viability, 24 h; Potency, µM (top dose mostly 46.1 µM), hits mostly cytotoxic; 55,000 compounds, 0.97% hits; AID 904; also: nearly all actives have a fitted effect of over 50% in size
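Following overnight plating at 37C (600 cells/well), H1299-neo or H1299-p53A138V cells are dosed up to 46 uM. Incubation lasts 24 hr at 39C before ATP detection.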
A number is an active result; i = inactive; ? = inconclusive; nt = no result given. Unless noted, calls follow the shape of the dose curve; as a rule, active = well fitted curve in the direction sought with a large enough effect; inconclusive = small, poorly fitted or top-dose-only effect, or another doubt; inactive = no such curve, though single readings can be large; an effect the other way counts as inactive or inconclusive.

SMILES | OvCa metastasis | PMP22 txn prim | p53null 32C kill | S16 F2sN tox | pS6 MEF inh | p53null 39C tox
CCc1ccccc1N1CC(c2nc3ccccc3n2CCC2CCCCC2)CC1=O (configuration not stated) | ? | ? | ? | ? | i | 16µM
O=C(Nc1ccc(NC(=O)c2ccco2)nc1)c1cccnc1 | nt | nt | 13µM | nt | nt | ?
CN(C)c1ccc(/C=C(\C#N)c2nc3ccccc3c(=O)[nH]2)cc1 | i | ? | 0.316µM | i | i | ?
CC(C)C[C@@H](N)[C@H](O)C(=O)N[C@H](C(=O)N[C@H](C(=O)N[C@@H](CC(=O)O)C(=O)O)C(C)C)C(C)C | i | nt | nt | nt | nt | nt
CCn1cc(C(=O)NCCc2ccc(C)cc2)c(=O)c2cc(S(=O)(=O)N3CCCCC3)ccc21 | i | i | i | i | i | i
CNCc1ccc(-c2[nH]c3cc(F)cc4c3c2CCNC4=O)cc1 | i | nt | nt | nt | nt | nt
CCCCCn1c(=O)[nH]c2cc(C(=O)Nc3cc(OC)cc(OC)c3)ccc2c1=O | i | ? | i | i | i | i
Clc1cccc(-n2ncc3c(N4CCCCC4)ncnc32)c1 | i | i | 3.2µM | i | i | 13µM
Fc1ccc(C(c2ccc(F)cc2)N2CCN(CC=Cc3ccccc3)CC2)cc1 | i | nt | nt | nt | nt | nt
COCCCNC(=O)c1[nH]c2cc(OC)ccc2c1Sc1ccc(C)cc1 | i | nt | i | i | i | 15.8µM
Cc1ccc2sc(N(CCCN(C)C)C(=O)c3ccco3)nc2c1C | i | ? | i | ? | 12µM | ?
CCOCCCNC(=O)c1ccc(-n2c(-c3ccccc3)cc3c2CCCCC3)cc1 | i | i | i | i | i | i
O=C(O)C1=NC(C(=O)O)CC(C=CN2c3cc(O)c(OC4OC(CO)C(O)C(O)C4O)cc3CC2C(=O)O)=C1 (configuration not stated) | i | nt | nt | nt | nt | nt
CCC1CCCCN1CCCNC(=O)c1cc2c(Cl)nc3ccc(C)cc3c2s1 (configuration not stated) | ? | ? | i | ? | i | 20µM
CCOC(=O)c1ccc(N2C(=O)c3n[nH]c(-c4cccs4)c3C2c2cccc(F)c2)cc1 (configuration not stated) | ? | ? | i | i | 18.5µM | ?
OCCN1C[C@H](O)[C@@H](O)[C@H](O)[C@@H]1CO | i | nt | nt | nt | nt | nt
CS(=O)(=O)c1ncc(Cl)c(C(=O)Nc2c(C(=O)Nc3ccccc3)oc3ccccc23)n1 | i | ? | i | ? | i | i
Cc1nn2c(=O)cc(COC(=O)c3cccc(NC(=O)c4ccc(C(C)(C)C)cc4)c3)nc2s1 | i | i | 3.16µM | i | i | 1.26µM
COC(=O)c1c(C)oc2ccc(N(C(=O)c3ccncc3)S(=O)(=O)c3ccc(OC)cc3)cc12 | i | 5.32µM | i | ? | ? | ?
O=C(/C=C/c1cn(CC(O)CN2CCCCCC2)c2ccccc12)c1ccc(Br)cc1 (configuration not stated) | i | ? | i | i | ? | 16µM
CN(CC=CC#CC(C)(C)C)Cc1cccc2ccccc12 | i | nt | nt | nt | nt | nt
Cc1ccc(NC(=O)NCC2CCN(Cc3cccc(Cl)c3)CC2)cc1Cl | i | ? | i | ? | 10µM | ?
O=C(CSc1c2c(nc3ccc(Cl)cc13)CCCC2)N1CCN(c2ccc(Cl)cc2)CC1 | i | ? | i | i | i | i
CC(C)c1ccc(C(=O)CC2(O)C(=O)N(CCc3ccccc3)c3ccc(Cl)cc32)cc1 (configuration not stated) | i | ? | i | i | i | 13µM
NC(=O)Nc1cc(-c2cccc(F)c2)sc1C(=O)N[C@H]1CCCNC1 | i | nt | nt | nt | nt | nt
O=C1NC(=O)C(=Cc2ccc(-c3ccc(F)cc3)o2)S1 | i | nt | nt | nt | nt | nt
COc1cccc(C2CC(=O)Nc3cc4c(cc32)OCCO4)c1OC (configuration not stated) | i | i | i | i | 15µM | i

Assay outcomes from PubChem.
